The sample as a whole holds a higher share of hits than the screen did.
NOMO-1 viab = STK33 inhibitor candidate reducing NOMO-1 cell viability; NOMO-1 AML viability, CellTiter-Glo luminescence, 72 h; inhibition, % (test concentration not listed); 37,000 tested, 7.5% active; AID 2330; in the data active = inhibition above about 80%; inconclusive = no clear call, values can overlap the other calls
U2OS ROS induce = raises reactive oxygen species in U2OS cancer cells; AID 624156; ROS induction (% of piperlongumine), % at 10 µM; U2OS ROS induction, H2DCF-DA fluorescence; 46,000 tested, 2% active; in the data active = ROS induction above about 79%, passing the limit was not always enough; inconclusive = no clear call, values can overlap the other calls
Hits are given with their value.

C[C@@H]1CN([C@H](C)CO)C(=O)Cc2cc(NC(=O)CCCN(C)C)ccc2O[C@@H]1CN(C)CC1CCCCC1 was read as NOMO-1 viab inactive and U2OS ROS induce 93.
C[C@H](CO)N1C[C@H](C)[C@H](CN(C)C(=O)Nc2ccc3c(c2)OCO3)Oc2c(NS(C)(=O)=O)cccc2C1=O was read as NOMO-1 viab inactive and U2OS ROS induce inactive.
For Cc1ccc(S(=O)(=O)Nc2ccc3c(c2)C(=O)N([C@@H](C)CO)C[C@H](C)[C@H](CN(C)Cc2ccc(Cl)c(Cl)c2)O3)cc1 the results were NOMO-1 viab inactive and U2OS ROS induce inactive.
For C[C@H]1CN([C@@H](C)CO)C(=O)Cc2cc(NS(=O)(=O)c3ccc(F)cc3)ccc2O[C@H]1CN(C)Cc1ccc(Cl)c(Cl)c1 the results were NOMO-1 viab inconclusive and U2OS ROS induce inactive.
For C[C@H](CO)N1C[C@H](C)[C@H](CN(C)CC2CCCCC2)Oc2ccc(NC(=O)Nc3ccc(F)cc3)cc2CC1=O the results were NOMO-1 viab 95 and U2OS ROS induce inactive.
`CSc1ccccc1-n1nnnc1SCCSc1ccccc1-n1nnnc1SC` gave NOMO-1 viab inactive.
`C[C@H]1CN([C@@H](C)CO)C(=O)c2cc(NC(=O)Nc3ccc(C(F)(F)F)cc3)ccc2O[C@@H]1CN(C)S(=O)(=O)c1ccccc1` gave NOMO-1 viab inactive and U2OS ROS induce inactive.
For C[C@H]1CN([C@@H](C)CO)C(=O)c2cc(NC(=O)C3CCCCC3)ccc2O[C@@H]1CN(C)Cc1ccc(-c2ccccc2)cc1 the results were NOMO-1 viab 100 and U2OS ROS induce inconclusive.
For Cc1cc2nnc(SCC(=O)Nc3ccc(Cl)c(C(F)(F)F)c3)n2c2ccccc12 the results were NOMO-1 viab inactive.
Screening Cc1noc(C)c1S(=O)(=O)Nc1ccc2c(c1)C(=O)N([C@H](C)CO)C[C@H](C)[C@@H](CN(C)S(=O)(=O)c1cn(C)cn1)O2 returned NOMO-1 viab inactive and U2OS ROS induce inactive.
Screening OC(Cc1ccccc1)(c1ccccc1)c1ccccc1NC(=S)NC1CC2C=CC1C2 (stereo not drawn) returned NOMO-1 viab inactive and U2OS ROS induce inactive.
Screening COc1ccccc1CN1C(=O)c2ccccc2[C@](Cc2ccccc2I)(C(=O)NCCCN(C)C)[C@@H]1c1ccc(CO)cc1 returned U2OS ROS induce inactive.
O=C(CCCCCCC(=O)Nc1ccccc1O)N/N=C/c1ccccc1OCCO was read as U2OS ROS induce inactive.
For COc1ccc(S(=O)(=O)Nc2ccc3c(c2)CC(=O)N([C@@H](C)CO)C[C@H](C)[C@H](CN(C)Cc2ccc(Cl)c(Cl)c2)O3)cc1 the results were NOMO-1 viab 104.5 and U2OS ROS induce inactive.
`C[C@@H]1CN([C@H](C)CO)C(=O)c2cccc(N(C)C)c2O[C@H]1CN(C)C(=O)Nc1ccccc1` gave NOMO-1 viab inactive and U2OS ROS induce inactive.
Screening C[C@@H]1CCCCO[C@H](CN(C)Cc2ccccc2)[C@@H](C)CN([C@H](C)CO)C(=O)c2cc(NC(=O)Nc3ccccc3)ccc2O1 returned NOMO-1 viab inactive and U2OS ROS induce inactive.
CC(N=Cc1c(O)ccc2ccccc12)C12CC3CC(CC(C3)C1)C2 (stereo not drawn) was read as NOMO-1 viab 101 and U2OS ROS induce inactive.
`COC(=O)c1ccccc1NC(=O)c1ccc(NC(=O)C(C)Oc2ccccc2)cc1` (stereo not drawn) gave NOMO-1 viab inactive and U2OS ROS induce inactive.
COc1ccc(NC(=O)Nc2ccc3c(c2)CC(=O)N([C@H](C)CO)C[C@@H](C)[C@@H](CN(C)CC2CCCCC2)O3)cc1 was read as NOMO-1 viab inactive and U2OS ROS induce inactive.
For Cc1cccc(NC2=C(n3nnc4ccccc43)C(=O)c3ccccc3C2=O)c1 the results were U2OS ROS induce inactive.
For Cc1noc(C)c1NC(=O)Nc1ccc2c(c1)CC(=O)N([C@@H](C)CO)C[C@H](C)[C@H](CN(C)Cc1ccccc1)O2 the results were NOMO-1 viab inactive and U2OS ROS induce inactive.
`CC(C)(C)c1ccccc1OCC(=O)NCc1ccccc1` gave U2OS ROS induce inactive.
`C[C@@H]1CN([C@@H](C)CO)C(=O)c2cccc(NS(=O)(=O)c3ccccc3)c2O[C@@H]1CN(C)Cc1ccc2c(c1)OCO2` gave NOMO-1 viab inactive and U2OS ROS induce inactive.
O=C(CS(=O)c1ccccc1[N+](=O)[O-])Nc1cccc(C(F)(F)F)c1 (stereo not drawn) was read as NOMO-1 viab inactive and U2OS ROS induce inactive.
For COc1ccc(N2C(=O)CC(SCC(=O)Nc3c(C)cccc3C)C2=O)cc1 (stereo not drawn) the results were NOMO-1 viab inactive and U2OS ROS induce inactive.
`C/C1=C/[C@H]2OC(=O)[C@@H](C)[C@@H]2[C@H](O)C/C(CO)=C\CC1` gave U2OS ROS induce inactive.
Screening C[C@@H]1CN([C@H](C)CO)C(=O)Cc2cc(NC(=O)CCCCCC(=O)Nc3ccccc3N)ccc2O[C@H]1CN(C)CC1CCCCC1 returned NOMO-1 viab 120.4 and U2OS ROS induce inactive.
For CC(=O)Nc1ccc(S(=O)(=O)NC(C)C)cc1 the results were U2OS ROS induce inactive.
CN(C)CCCCNC(=O)[C@@H]1C[C@@H]2C(=O)N[C@@H](Cc3ccccc3)C(=O)N2[C@@H]1c1ccc(O)cc1 was read as U2OS ROS induce inactive.
For C[C@H]1CN([C@@H](C)CO)C(=O)Cc2cc(NC(=O)Nc3ccc(F)cc3)ccc2O[C@@H]1CN(C)CC1CCCCC1 the results were NOMO-1 viab 99 and U2OS ROS induce inactive.
For C[C@@H]1O[C@@H](Oc2cc(O)c3c(=O)c(O[C@@H]4O[C@@H](C)[C@H](O[C@@H]5O[C@@H](C)[C@H](O)[C@@H](O)[C@H]5O)[C@@H](O)[C@H]4O)c(-c4ccc(O)cc4)oc3c2)[C@H](O)[C@H](O)[C@H]1O the results were U2OS ROS induce inactive.
`COc1ccc(S(=O)(=O)Nc2ccc3c(c2)CC(=O)N([C@@H](C)CO)C[C@@H](C)[C@@H](CN(C)Cc2ccc(Cl)c(Cl)c2)O3)cc1` gave NOMO-1 viab 106.5 and U2OS ROS induce inactive.
For C[C@H]1CN([C@@H](C)CO)C(=O)Cc2cc(NC(=O)Nc3ccc4c(c3)OCO4)ccc2O[C@@H]1CN(C)CC1CCCCC1 the results were NOMO-1 viab 92 and U2OS ROS induce inactive.
`Cc1ccc(S(=O)(=O)Nc2ccc3c(c2)CC(=O)N([C@@H](C)CO)C[C@@H](C)[C@@H](CN(C)Cc2ccc(-c4ccccc4)cc2)O3)cc1` gave NOMO-1 viab 124 and U2OS ROS induce inactive.
For C[C@@H]1CN([C@@H](C)CO)C(=O)c2cc(NC(=O)Nc3ccc(F)cc3)ccc2O[C@@H]1CN(C)Cc1ccc(C(=O)O)cc1 the results were NOMO-1 viab inactive and U2OS ROS induce inactive.
COc1ccc(NC(=O)Nc2ccc3c(c2)CC(=O)N([C@H](C)CO)C[C@@H](C)[C@@H](CN(C)S(=O)(=O)c2ccccc2)O3)cc1 was read as NOMO-1 viab inactive and U2OS ROS induce inactive.
COc1cccc(C(Nc2cc(C)ccn2)c2ccc3ccc(C)nc3c2O)c1 (stereo not drawn) was read as NOMO-1 viab 97 and U2OS ROS induce inactive.
Cc1nc(SCCC(=O)O)c2oc3ccccc3c2n1 was read as U2OS ROS induce inactive.
`O=c1c2c3c(sc2[nH]c(=S)n1Cc1ccccc1)CCC3` gave NOMO-1 viab inactive and U2OS ROS induce inactive.
`O=C(COc1ccccc1[N+](=O)[O-])Nc1ccc2oc(-c3ccc(F)cc3Cl)nc2c1` gave NOMO-1 viab inactive and U2OS ROS induce inactive.

Screening results: PubChem BioAssay, Broad Institute
